# According to the supplement of paper PMC8728848:
# Many of the other results were omitted from the sample, so the strongest signals are more common in it than they were.
# Key:
# Assay in all cases: glycan array binding signal (z-score within array); higher = stronger binding
# Settings in all cases: glycan notation: IUPAC condensed, linker removed; mutation: E41G
# [1] = molecular target: Fuc(a1-2)Gal(b1-3)GalNAc
# Procedure, shortened: (§1)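 The binding signal is a Z-score computed within each array. Data were drawn from 3228 arrays in the Consortium for Functional Glycomics database, restricted to those with a known protein sequence. Scores were averaged over arrays of the same protein sequence at different concentrations or buffers, and over linkers, and negative values can be taken as non-binding.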
# [2] = molecular target: Fuc(a1-2)Gal(b1-3)GlcNAc(b1-3)GalNAc
# Procedure, shortened: as §1
# [3] = molecular target: Fuc(a1-2)Gal(b1-3)GlcNAc(b1-3)[Fuc(a1-2)Gal(b1-3)GlcNAc(b1-6)]GalNAc
# Procedure, shortened: as §1
# [4] = molecular target: Fuc(a1-2)Gal(b1-3)GlcNAc6S
# Procedure, shortened: as §1
# [5] = molecular target: Fuc(a1-2)Gal(b1-3)[Fuc(a1-4)]GlcNAc
# Procedure, shortened: as §1
# [6] = molecular target: Fuc(a1-2)Gal(b1-4)GlcNAc6S
# Procedure, shortened: as §1
# [7] = molecular target: Fuc(a1-2)Gal(b1-4)[Fuc(a1-3)]GlcNAc(b1-2)[Fuc(a1-2)Gal(b1-4)[Fuc(a1-3)]GlcNAc(b1-4)]Man(a1-3)[Fuc(a1-2)Gal(b1-4)[Fuc(a1-3)]GlcNAc(b1-2)Man(a1-6)]Man(b1-4)GlcNAc(b1-4)GlcNAc
# Procedure, shortened: as §1
# [8] = molecular target: Fuc(a1-2)Gal6S(b1-4)Glc6S
# Procedure, shortened: as §1
# [9] = molecular target: Fuc(a1-2)[Gal(a1-3)]Gal(b1-4)Glc
# Procedure, shortened: as §1
# [10] = molecular target: Fuc(a1-2)[Gal(a1-3)]Gal(b1-4)GlcNAc(b1-2)Man(a1-3)[Fuc(a1-2)[Gal(a1-3)]Gal(b1-4)GlcNAc(b1-2)Man(a1-6)]Man(b1-4)GlcNAc(b1-4)GlcNAc
# Procedure, shortened: as §1
# [11] = molecular target: Fuc(a1-2)[Gal(a1-3)]Gal(b1-4)GlcNAc(b1-3)GalNAc
# Procedure, shortened: as §1
# [12] = molecular target: Fuc(a1-2)[GalNAc(a1-3)]Gal(b1-3)GlcNAc(b1-2)Man(a1-3)[Fuc(a1-2)[GalNAc(a1-3)]Gal(b1-3)GlcNAc(b1-2)Man(a1-6)]Man(b1-4)GlcNAc(b1-4)[Fuc(a1-6)]GlcNAc
# Procedure, shortened: as §1
# [13] = molecular target: Fuc(a1-2)[GalNAc(a1-3)]Gal(b1-4)GlcNAc(b1-3)Gal(b1-4)GlcNAc(b1-3)Gal(b1-4)GlcNAc
# Procedure, shortened: as §1
# [14] = molecular target: Gal(a1-3)Gal(b1-3)GlcNAc
# Procedure, shortened: as §1
# [15] = molecular target: Gal(a1-3)Gal(b1-3)[Fuc(a1-4)]GlcNAc(b1-2)Man(a1-3)[Gal(a1-3)Gal(b1-3)[Fuc(a1-4)]GlcNAc(b1-2)Man(a1-6)]Man(b1-4)GlcNAc(b1-4)GlcNAc
# Procedure, shortened: as §1
# [16] = molecular target: Gal(b1-2)Gal
# Procedure, shortened: as §1
# [17] = molecular target: Gal(b1-3)GalNAc(a1-3)[Fuc(a1-2)]Gal(b1-4)Glc
# Procedure, shortened: as §1
# [18] = molecular target: Gal(b1-3)GlcNAc(b1-2)Man(a1-3)[Gal(b1-3)GlcNAc(b1-2)Man(a1-6)]Man(b1-4)GlcNAc(b1-4)GlcNAc
# Procedure, shortened: as §1
# [19] = molecular target: Gal(b1-3)GlcNAc(b1-2)Man(a1-3)[Gal(b1-3)GlcNAc(b1-2)Man(a1-6)]Man(b1-4)GlcNAc(b1-4)[Fuc(a1-6)]GlcNAc
# Procedure, shortened: as §1
# [20] = molecular target: Gal(b1-3)GlcNAc(b1-3)Gal(b1-3)GlcNAc
# Procedure, shortened: as §1
# [21] = molecular target: Gal(b1-3)GlcNAc(b1-3)Gal(b1-4)GlcNAc(b1-2)[Gal(b1-3)GlcNAc(b1-3)Gal(b1-4)GlcNAc(b1-6)]Man(a1-6)[Gal(b1-3)GlcNAc(b1-3)Gal(b1-4)GlcNAc(b1-2)Man(a1-3)]Man(b1-4)GlcNAc(b1-4)[Fuc(a1-6)]GlcNAc
# Procedure, shortened: as §1
# [22] = molecular target: Gal(b1-3)[Fuc(a1-4)]GlcNAc(b1-3)Gal(b1-4)[Fuc(a1-3)]GlcNAc
# Procedure, shortened: as §1
# [23] = molecular target: Gal(b1-3)[Neu5Ac(b2-6)]GalNAc
# Procedure, shortened: as §1
# [24] = molecular target: Gal(b1-4)GlcNAc(b1-2)Man(a1-3)[Gal(b1-4)GlcNAc(b1-2)Man(a1-6)]Man(b1-4)GlcNAc(b1-4)[Fuc(a1-6)]GlcNAc
# Procedure, shortened: as §1
# [25] = molecular target: Gal(b1-4)GlcNAc(b1-2)[Gal(b1-4)GlcNAc(b1-4)]Man(a1-3)[Gal(b1-4)GlcNAc(b1-2)Man(a1-6)]Man(b1-4)GlcNAc(b1-4)GlcNAc
# Procedure, shortened: as §1
# [26] = molecular target: Gal(b1-4)GlcNAc(b1-3)Gal(b1-4)GlcNAc(b1-3)Gal(b1-4)GlcNAc(b1-3)Gal(b1-4)GlcNAc(b1-2)[Gal(b1-4)GlcNAc(b1-3)Gal(b1-4)GlcNAc(b1-3)Gal(b1-4)GlcNAc(b1-3)Gal(b1-4)GlcNAc(b1-6)]Man(a1-6)[Gal(b1-4)GlcNAc(b1-3)Gal(b1-4)GlcNAc(b1-3)Gal(b1-4)GlcNAc(b1-3)Gal(b1-4)GlcNAc(b1-2)Man(a1-3)]Man(b1-4)GlcNAc(b1-4)[Fuc(a1-6)]GlcNAc
# Procedure, shortened: as §1
# [27] = molecular target: Gal(b1-4)GlcNAc(b1-3)Gal(b1-4)[Fuc(a1-3)]GlcNAc(b1-3)Gal(b1-4)[Fuc(a1-3)]GlcNAc
# Procedure, shortened: as §1
binder,measurement,setting,value
CVN-E41G (protein) MHHHHHHENLYFQSGNFSQACYNSAIQGSVLTSTCIRTNGGYNTSSIDLNSVIGNVDGSLKWQGSNFIETCRNTQLAGSSELAAECKTRAQQFVSTKINLDDHIAAIDGTLKYE,glycan array binding signal (z-score),[1],-0.178
same,glycan array binding signal (z-score),[2],-0.168
same,glycan array binding signal (z-score),[3],-0.093
same,glycan array binding signal (z-score),[4],-0.182
same,glycan array binding signal (z-score),[5],-0.157
same,glycan array binding signal (z-score),[6],-0.144
same,glycan array binding signal (z-score),[7],0.014
same,glycan array binding signal (z-score),[8],-0.023
same,glycan array binding signal (z-score),[9],-0.166
same,glycan array binding signal (z-score),[10],-0.122
same,glycan array binding signal (z-score),[11],-0.189
same,glycan array binding signal (z-score),[12],0.532
same,glycan array binding signal (z-score),[13],-0.163
same,glycan array binding signal (z-score),[14],-0.138
same,glycan array binding signal (z-score),[15],1
same,glycan array binding signal (z-score),[16],-0.147
same,glycan array binding signal (z-score),[17],-0.175
same,glycan array binding signal (z-score),[18],0.069
same,glycan array binding signal (z-score),[19],-0.141
same,glycan array binding signal (z-score),[20],-0.13
same,glycan array binding signal (z-score),[21],1.02
same,glycan array binding signal (z-score),[22],-0.151
same,glycan array binding signal (z-score),[23],-0.158
same,glycan array binding signal (z-score),[24],-0.15
same,glycan array binding signal (z-score),[25],-0.165
same,glycan array binding signal (z-score),[26],-0.125
same,glycan array binding signal (z-score),[27],-0.099
